Compound activity as filed in PubChem BioAssay.
hgDAF12 agonist: hgDAF-12 agonism, primary luciferase screen; HEK293 GAL4-hgDAF12 UAS-luciferase reporter, agonist luminescence; normalized to butyrate control; activation, % at 6.8 µM; 1.8% of 370,000 active; AID 687014;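 active = activation above a cutoff set at the mean of all screened compounds plus 3 SD, cut at about 10% in these data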;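 note: 0% = DMSO wells and 100% = sodium butyrate wells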
ssDAF12 agonist: activators of S. stercoralis DAF-12 nuclear receptor. HEK293 ssDAF-12/GRIP1 lit1-tk-luc reporter, luminescence; % of 3 µM dafachronic acid response. activation, % at 6.8 µM. 1% of 370,000 active. AID 652126;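 active = activation above the mean over all tested compounds plus 3 SD, cut at about 0.9% in these data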;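 note: 0% = DMSO-only wells and 100% = 3 µM delta7-dafachronic acid wells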
hcDAF-12 act: H. contortus DAF-12 activation, primary screen. 1.4% of 370,000 active. activation, % at 6.8 µM. HEK293 hcDAF-12 lit1-tk-luc reporter, luminescence; 0% DMSO, 100% Δ7-dafachronic acid;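 active = activation above the mean of all tested compounds plus 3 SD, cut at about 5.5% in these data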;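 note: 100% = response to 3 µM Δ7-dafachronic acid high control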
DAX1 inh-1: inhibitors of DAX1 repression of SF-1 activated StAR promoter; HEK293T StAR-luciferase reporter, SF-1/DAX-1 repression relief; inhibition, % at 6.8 µM; AID 652010; 1.1% of 370,000 active;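 active = inhibition above the mean over all tested compounds plus 3 SD, cut at about 3.6% in these data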;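 note: 0% = DAX-1 cells with DMSO and 100% = cells lacking DAX-1 with DMSO; higher inhibition means more luminescence from relief of DAX-1 repression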
Wee1 degr inh: human Wee1 degradation inhibition, primary screen; AID 1321; P30291; reporter increase, % at 5 µM; HeLa Luc-Wee1K328M stability, luciferase luminescence; 100% = proteasome inhibitor MG132 effect; 1.2% of 220,000 active;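 active = activation above the mean of all tested compounds plus 3 SD, set per screening run, cut at about 8.8% in these data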;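 note: cells exposed to compound for 20 h before luminescence read; 0% = DMSO alone and 100% = MG132 at 30 µM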
Target sequence (P30291 whole entry K328M): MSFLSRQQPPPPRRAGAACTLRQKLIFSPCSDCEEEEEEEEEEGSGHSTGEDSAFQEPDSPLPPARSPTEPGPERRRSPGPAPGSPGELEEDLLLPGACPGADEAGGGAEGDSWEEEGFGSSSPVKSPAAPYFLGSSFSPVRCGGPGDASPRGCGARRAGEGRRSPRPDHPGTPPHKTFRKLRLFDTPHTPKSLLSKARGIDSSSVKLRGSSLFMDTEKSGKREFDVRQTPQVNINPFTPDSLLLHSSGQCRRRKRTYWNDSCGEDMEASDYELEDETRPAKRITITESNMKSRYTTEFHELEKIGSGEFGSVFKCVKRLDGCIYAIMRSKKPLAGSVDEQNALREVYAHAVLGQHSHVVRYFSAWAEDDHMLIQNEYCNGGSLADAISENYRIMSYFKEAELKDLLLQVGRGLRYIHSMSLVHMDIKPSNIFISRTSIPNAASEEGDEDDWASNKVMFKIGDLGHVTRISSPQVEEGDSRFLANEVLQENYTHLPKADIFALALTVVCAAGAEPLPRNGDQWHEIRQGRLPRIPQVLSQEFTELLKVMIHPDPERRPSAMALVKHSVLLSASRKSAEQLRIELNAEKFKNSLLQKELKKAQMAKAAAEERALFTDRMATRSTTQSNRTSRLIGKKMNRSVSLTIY
DAX1 inh-2: inhibits human nuclear receptor DAX1; P51843; HEK293 Gal4-DAX1 luciferase reporter, luminescence; inhibition, % at 6.75 µM; 0.99% of 340,000 active;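 active = inhibition above the mean over all tested compounds plus 3 SD, cut at about 4.2% in these data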;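 note: 0% = DAX1-transfected cells with DMSO and 100% = empty-vector control cells with DMSO; inhibition shows as a rise in luminescence from relieved DAX1 repression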
* marks the source's active call; other numbers are inactive results. Hits are enriched below; roughly 4.6% of the tested compounds scored in any of these assays.

`O=C(CNC(=O)c1ccccc1Cl)c1ccccc1` gave hgDAF12 agonist 13*, ssDAF12 agonist 0, hcDAF-12 act 2, DAX1 inh-1 1 and DAX1 inh-2 4.
`O=C(COC(=O)CNC(=O)c1ccccc1)NC(=O)NC1CCCCC1` gave hgDAF12 agonist -3, ssDAF12 agonist -1, hcDAF-12 act -2, DAX1 inh-1 1 and DAX1 inh-2 1.
Screening CCC(C(=O)NC1CCCC1)n1c(C2CC2)nc2ccccc21 (centres undefined) returned hgDAF12 agonist -1, ssDAF12 agonist 0, hcDAF-12 act -1 and DAX1 inh-1 0.
CCOC(=O)N1CCN(C(=O)c2cccn3c(=O)c4sccc4nc23)CC1 was read as hgDAF12 agonist -1, ssDAF12 agonist -1, hcDAF-12 act -1, DAX1 inh-1 0, Wee1 degr inh 10* and DAX1 inh-2 3.
`Cc1cc(C)cc(N(CC(=O)NC2CCC(C)CC2)S(=O)(=O)c2ccccc2)c1` (centres undefined) gave hgDAF12 agonist 8, ssDAF12 agonist -1, hcDAF-12 act 1 and DAX1 inh-1 1.
Screening Cc1cc(=O)[nH]c(SCC(=O)NCCC2=CCCCC2)n1 returned hgDAF12 agonist -2, ssDAF12 agonist -1, hcDAF-12 act -1, DAX1 inh-1 0, Wee1 degr inh 4 and DAX1 inh-2 4.9*.
`COc1ccc(-c2cc(CNc3nc4cc(-c5ccccc5C)sc4c(=O)n3C)on2)cc1` gave hgDAF12 agonist 8, ssDAF12 agonist 0, hcDAF-12 act 1 and DAX1 inh-1 4.3*.
For COC(=O)c1sccc1NC(=O)CSc1ccccc1NC(=O)CNC(C)C the results were hgDAF12 agonist 1, ssDAF12 agonist -1, hcDAF-12 act 0, DAX1 inh-1 -1, Wee1 degr inh -3 and DAX1 inh-2 -2.
For Cc1ccc(Cl)cc1N1CCN(C(=O)C2CCC(=O)N2C(C)C)CC1 (centres undefined) the results were hgDAF12 agonist 2, ssDAF12 agonist 1.7*, hcDAF-12 act 0, DAX1 inh-1 1, Wee1 degr inh 0 and DAX1 inh-2 0.
Screening O=C(Nc1nccs1)c1ccc(Br)s1 returned hgDAF12 agonist 10, ssDAF12 agonist 0, hcDAF-12 act 5.8*, DAX1 inh-1 3 and DAX1 inh-2 1.
`O=S1(=O)C=CCN1Cc1cn(Cc2cccc(Cl)c2)nn1` gave hgDAF12 agonist 3, ssDAF12 agonist -1, hcDAF-12 act -1 and DAX1 inh-1 1.
`O=C1Nc2cccnc2Sc2ccccc21` gave hgDAF12 agonist 0, ssDAF12 agonist -1, hcDAF-12 act -1, DAX1 inh-1 0, Wee1 degr inh -3 and DAX1 inh-2 -1.
C[C@@H]1ON(C)[C@H]2C[C@H]3c4[nH]c5ccccc5c4CCN3C(=O)[C@@H]12 was read as hgDAF12 agonist 1, ssDAF12 agonist 1.0*, hcDAF-12 act 3, DAX1 inh-1 1 and DAX1 inh-2 -1.
`Fc1ccccc1/C=N/Nc1ncnc2nc[nH]c12` gave hgDAF12 agonist 1, ssDAF12 agonist -1, hcDAF-12 act -1, DAX1 inh-1 3.8*, Wee1 degr inh 9 and DAX1 inh-2 2.
`O=C(Nc1cc(Cl)ccc1Oc1ccccc1)c1ccccc1F` gave hgDAF12 agonist -1, ssDAF12 agonist -1, hcDAF-12 act -2, DAX1 inh-1 -1, Wee1 degr inh 5 and DAX1 inh-2 -1.
`Cc1ccc(C(=O)N/N=C/c2ccc(-c3cccc(Cl)c3)o2)cn1` gave hgDAF12 agonist 1, ssDAF12 agonist 0, hcDAF-12 act 4, DAX1 inh-1 0, Wee1 degr inh -1 and DAX1 inh-2 2.
For CC(C)(C)C(=O)O[C@@H]1CCC[C@@]2(C(=O)N(Cc3ccccc3)c3ccccc32)[C@H]1NC(=O)CCc1ccccc1 the results were hgDAF12 agonist -1, ssDAF12 agonist -1, hcDAF-12 act -3 and DAX1 inh-1 0.
`CC(=O)NC1(C(F)(F)F)C(=O)Nc2c1c(=O)[nH]c(=O)n2CC(C)C` (centres undefined) gave hgDAF12 agonist 1, ssDAF12 agonist -2, hcDAF-12 act -1, DAX1 inh-1 0, Wee1 degr inh -1 and DAX1 inh-2 0.
For CCOC(=O)CNC(=O)c1c2c(nc3ccccc13)CCCC2 the results were hgDAF12 agonist -2, ssDAF12 agonist 1.0*, hcDAF-12 act 1, DAX1 inh-1 1, Wee1 degr inh 2 and DAX1 inh-2 0.
`CCOC(=O)c1nn(-c2ccc(Cl)cc2)cc1O` gave hgDAF12 agonist 7, ssDAF12 agonist -1, hcDAF-12 act 2, DAX1 inh-1 2, Wee1 degr inh -1 and DAX1 inh-2 8.9*.
Screening CC1(C)Cc2c(cnn2-c2ccc(F)cc2)C(NC(=O)C2=CC(=O)CC(C)(C)O2)C1 (centres undefined) returned hgDAF12 agonist -2, ssDAF12 agonist -2, hcDAF-12 act 0, DAX1 inh-1 1 and DAX1 inh-2 -1.
For CC(NC(=O)Cn1cccc1)c1ccccc1 (centres undefined) the results were hgDAF12 agonist -1, ssDAF12 agonist -1, hcDAF-12 act 0, DAX1 inh-1 4.0* and DAX1 inh-2 1.
`Cc1nc2sc(C(=O)NC3CC3)c(N)c2c(C)c1Cl` gave hgDAF12 agonist 8, ssDAF12 agonist 0.9*, hcDAF-12 act 4 and DAX1 inh-1 1.
For CCOC(=O)c1c(N)sc(C(=O)Nc2ccc3c(c2)OCO3)c1C the results were hgDAF12 agonist 8, ssDAF12 agonist 1, hcDAF-12 act 5.8*, DAX1 inh-1 3, Wee1 degr inh -2 and DAX1 inh-2 -3.
CC1=C(C(=O)N2CCCCCC2)CC(CC(=O)NC2CCCCC2)C(=O)N1Cc1ccc(C(C)(C)C)cc1 (centres undefined) was read as hgDAF12 agonist 1, ssDAF12 agonist -1, hcDAF-12 act -1 and DAX1 inh-1 -1.
Cc1ccc(Oc2ccc(Cl)cc2NC(=O)c2ccc(F)cc2F)cc1 was read as hgDAF12 agonist 2, ssDAF12 agonist -1, hcDAF-12 act 2, DAX1 inh-1 1, Wee1 degr inh -2 and DAX1 inh-2 6.0*.
For COc1cc(C)c(C(=O)Oc2cc(C)c(C(=O)O)c(O)c2C)c(O)c1C(=O)O the results were hgDAF12 agonist 2, ssDAF12 agonist 0, hcDAF-12 act 1, DAX1 inh-1 1 and DAX1 inh-2 2.
